According to PMC7862700, “An all-to-all approach to the identification of sequence-specific readers for epigenetic DNA modifications on cytosine”:

How the values were obtained:
Assay in all cases: DAPPL (digital affinity profiling via proximity ligation, sequencing); 10 mM Tris-HCl pH 7.5, 50 mM NaCl, 1 mM DTT, 4% glycerol, room temperature, 30 min; GST-TFs on glutathione beads, 16-mer random dsDNA library, 0.1% formaldehyde crosslink after washing; high values mean tight binding
FEV = molecular target: T1, FEV (Homo sapiens, UniProt Q99581 1-238); settings: protein: recombinant; tags: N-terminal GST; dsDNA, one strand shown
T1 sequence: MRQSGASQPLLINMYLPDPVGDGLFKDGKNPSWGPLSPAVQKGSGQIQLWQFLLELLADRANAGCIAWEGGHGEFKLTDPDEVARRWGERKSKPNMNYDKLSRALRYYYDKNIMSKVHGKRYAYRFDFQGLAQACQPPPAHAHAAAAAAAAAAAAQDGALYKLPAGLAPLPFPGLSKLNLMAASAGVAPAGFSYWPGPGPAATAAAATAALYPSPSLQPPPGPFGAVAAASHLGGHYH
Method in brief: (§1)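 The binding signal reported is, for every hexamer, its read frequency for a factor over its read frequency for the tag-only sample. Reads came from pools of yeast-expressed, GST-fused human transcription factors on glutathione beads, barcoded with DNA and mixed with that sample, which were incubated with 200 nmole of a random double-stranded 16-mer DNA library in Tris/NaCl/DTT/glycerol buffer at room temperature for 30 min. After washing, the pools were crosslinked with 0.1% formaldehyde, proximity-ligated with BsaI/T4 ligase for 1 h at 37 °C, PCR-amplified and sequenced on an Illumina NextSeq500.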

ETV5 = ETV5 (Homo sapiens, UniProt P41161 1-510); settings: protein: recombinant; tags: N-terminal GST; dsDNA, one strand shown
Method in brief: as §1

HSF1 = HSF1 (Homo sapiens, UniProt Q00613 1-529); settings: protein: recombinant; tags: N-terminal GST; chain copies: 3; dsDNA, one strand shown
Method in brief: as §1

SPIC = molecular target: T2, SPIC (Homo sapiens, UniProt Q8N5J4 1-248); settings: protein: recombinant; tags: N-terminal GST; dsDNA, one strand shown
T2 sequence: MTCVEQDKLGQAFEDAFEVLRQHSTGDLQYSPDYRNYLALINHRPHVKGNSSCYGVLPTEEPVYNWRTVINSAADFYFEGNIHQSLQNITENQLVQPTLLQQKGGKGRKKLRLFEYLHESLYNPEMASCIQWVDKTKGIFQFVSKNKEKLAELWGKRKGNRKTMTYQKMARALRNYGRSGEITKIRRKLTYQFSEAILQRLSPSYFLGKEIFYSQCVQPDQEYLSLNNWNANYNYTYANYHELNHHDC
Method in brief: as §1

ELF4 = ELF4 (Homo sapiens, UniProt Q99607 1-663); settings: protein: recombinant; tags: N-terminal GST; dsDNA, one strand shown
Method in brief: as §1

ELK4 = molecular target: T3, ELK4 (Homo sapiens, UniProt P28324-2 1-405); settings: protein: recombinant; tags: N-terminal GST; dsDNA, one strand shown
T3 sequence: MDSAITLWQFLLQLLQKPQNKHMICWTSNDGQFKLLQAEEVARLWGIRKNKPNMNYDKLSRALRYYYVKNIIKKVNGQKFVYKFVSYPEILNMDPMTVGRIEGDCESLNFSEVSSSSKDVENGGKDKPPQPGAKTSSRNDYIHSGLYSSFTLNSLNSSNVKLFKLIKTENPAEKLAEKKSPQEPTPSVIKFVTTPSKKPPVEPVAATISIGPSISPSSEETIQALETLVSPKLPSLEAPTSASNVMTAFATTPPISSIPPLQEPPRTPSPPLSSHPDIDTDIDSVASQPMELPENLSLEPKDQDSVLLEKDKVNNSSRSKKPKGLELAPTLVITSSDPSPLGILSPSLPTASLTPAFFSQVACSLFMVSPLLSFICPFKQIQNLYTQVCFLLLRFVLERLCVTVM
Method in brief: as §1

ETV2 = molecular target: T4, ETV2 (Homo sapiens, UniProt O00321 1-342); settings: protein: recombinant; tags: N-terminal GST; dsDNA, one strand shown
T4 sequence: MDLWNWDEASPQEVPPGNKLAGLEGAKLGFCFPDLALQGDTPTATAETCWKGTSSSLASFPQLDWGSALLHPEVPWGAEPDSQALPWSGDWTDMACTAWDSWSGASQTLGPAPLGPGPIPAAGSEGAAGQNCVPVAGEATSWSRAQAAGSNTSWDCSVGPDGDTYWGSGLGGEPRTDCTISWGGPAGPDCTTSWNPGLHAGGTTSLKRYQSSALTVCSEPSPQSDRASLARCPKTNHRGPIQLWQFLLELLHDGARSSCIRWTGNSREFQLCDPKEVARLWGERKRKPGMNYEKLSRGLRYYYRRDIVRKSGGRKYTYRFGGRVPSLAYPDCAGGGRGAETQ
Method in brief: as §1

ELF3 = molecular target: T5, ELF3 (Homo sapiens, UniProt P78545 1-371); settings: protein: recombinant; tags: N-terminal GST; dsDNA, one strand shown
T5 sequence: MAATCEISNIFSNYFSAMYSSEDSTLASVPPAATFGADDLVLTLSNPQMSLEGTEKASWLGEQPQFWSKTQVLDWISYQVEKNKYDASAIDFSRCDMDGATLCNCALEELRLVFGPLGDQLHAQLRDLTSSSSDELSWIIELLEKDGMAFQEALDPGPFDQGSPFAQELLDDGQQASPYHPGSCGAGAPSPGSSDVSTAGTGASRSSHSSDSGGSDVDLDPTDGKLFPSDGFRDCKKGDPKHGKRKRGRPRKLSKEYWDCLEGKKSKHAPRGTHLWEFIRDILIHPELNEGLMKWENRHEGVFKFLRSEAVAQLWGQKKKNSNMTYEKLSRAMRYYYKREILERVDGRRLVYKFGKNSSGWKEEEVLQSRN
Method in brief: as §1

CRX = CRX (Homo sapiens, UniProt O43186 1-299); settings: protein: recombinant; tags: N-terminal GST; dsDNA, one strand shown
Method in brief: as §1

ETV1 = ETV1 (Homo sapiens, UniProt P50549 1-477); settings: protein: recombinant; tags: N-terminal GST; dsDNA, one strand shown
Method in brief: as §1

ERF = molecular target: T6, ERF (Homo sapiens, UniProt P50548 1-548); settings: protein: recombinant; tags: N-terminal GST; dsDNA, one strand shown
T6 sequence: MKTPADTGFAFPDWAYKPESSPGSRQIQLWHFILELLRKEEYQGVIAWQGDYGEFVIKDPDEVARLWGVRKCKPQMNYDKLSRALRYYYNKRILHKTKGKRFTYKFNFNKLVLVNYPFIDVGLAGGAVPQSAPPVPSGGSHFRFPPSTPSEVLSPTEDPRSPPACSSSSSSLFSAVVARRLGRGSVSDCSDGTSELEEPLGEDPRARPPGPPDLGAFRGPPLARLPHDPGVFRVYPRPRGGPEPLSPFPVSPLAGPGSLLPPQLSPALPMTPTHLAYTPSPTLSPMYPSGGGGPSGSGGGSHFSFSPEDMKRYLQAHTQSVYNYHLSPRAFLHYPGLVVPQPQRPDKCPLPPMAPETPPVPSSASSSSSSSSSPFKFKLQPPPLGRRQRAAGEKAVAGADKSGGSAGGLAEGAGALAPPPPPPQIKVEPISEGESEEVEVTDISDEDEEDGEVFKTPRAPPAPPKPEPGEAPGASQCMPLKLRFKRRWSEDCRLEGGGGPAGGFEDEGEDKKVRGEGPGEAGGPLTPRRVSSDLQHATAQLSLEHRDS
Method in brief: as §1

ETV3L = molecular target: T7, ETV3L (Homo sapiens, UniProt Q6ZN32 1-361); settings: protein: recombinant; tags: N-terminal GST; dsDNA, one strand shown
T7 sequence: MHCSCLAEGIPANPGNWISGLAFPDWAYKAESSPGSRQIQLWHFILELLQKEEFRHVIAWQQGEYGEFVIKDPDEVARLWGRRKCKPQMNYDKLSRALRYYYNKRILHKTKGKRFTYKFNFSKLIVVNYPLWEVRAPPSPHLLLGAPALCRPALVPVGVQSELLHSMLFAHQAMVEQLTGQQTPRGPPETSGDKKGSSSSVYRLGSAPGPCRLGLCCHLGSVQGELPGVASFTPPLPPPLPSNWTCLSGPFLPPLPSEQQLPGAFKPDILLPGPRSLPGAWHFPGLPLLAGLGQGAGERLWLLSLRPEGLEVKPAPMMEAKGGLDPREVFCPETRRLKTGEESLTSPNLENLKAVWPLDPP
Method in brief: as §1

ETS2 = molecular target: T8, ETS2 (Homo sapiens, UniProt P15036 1-469); settings: protein: recombinant; tags: N-terminal GST; dsDNA, one strand shown
T8 sequence: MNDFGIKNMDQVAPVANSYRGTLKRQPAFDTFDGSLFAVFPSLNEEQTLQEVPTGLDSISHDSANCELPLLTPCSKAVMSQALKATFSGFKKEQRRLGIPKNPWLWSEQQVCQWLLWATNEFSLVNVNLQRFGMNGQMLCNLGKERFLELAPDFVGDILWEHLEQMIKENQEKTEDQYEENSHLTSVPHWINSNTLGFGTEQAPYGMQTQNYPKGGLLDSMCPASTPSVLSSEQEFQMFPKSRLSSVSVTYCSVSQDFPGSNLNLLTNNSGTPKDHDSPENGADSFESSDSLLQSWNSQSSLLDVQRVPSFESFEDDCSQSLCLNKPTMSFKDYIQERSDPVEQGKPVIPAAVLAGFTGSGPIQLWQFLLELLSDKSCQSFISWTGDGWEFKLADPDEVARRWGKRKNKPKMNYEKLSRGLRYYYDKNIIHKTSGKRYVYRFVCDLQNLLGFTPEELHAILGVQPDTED
Method in brief: as §1

SPDEF = molecular target: T9, SPDEF (Homo sapiens, UniProt O95238 1-335); settings: protein: recombinant; tags: N-terminal GST; dsDNA, one strand shown
T9 sequence: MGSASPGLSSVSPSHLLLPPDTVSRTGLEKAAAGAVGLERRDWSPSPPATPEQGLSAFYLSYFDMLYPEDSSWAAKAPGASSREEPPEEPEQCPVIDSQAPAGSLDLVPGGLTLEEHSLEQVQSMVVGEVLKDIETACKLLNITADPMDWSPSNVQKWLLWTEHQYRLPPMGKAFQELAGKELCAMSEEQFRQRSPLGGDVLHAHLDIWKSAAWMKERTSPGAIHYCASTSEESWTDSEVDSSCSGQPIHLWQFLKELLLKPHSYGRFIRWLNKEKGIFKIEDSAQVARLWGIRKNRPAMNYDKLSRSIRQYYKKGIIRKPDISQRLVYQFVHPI
Method in brief: as §1

ETV7 = molecular target: T10, ETV7 (Homo sapiens, UniProt Q9Y603 1-341); settings: protein: recombinant; tags: N-terminal GST; dsDNA, one strand shown
T10 sequence: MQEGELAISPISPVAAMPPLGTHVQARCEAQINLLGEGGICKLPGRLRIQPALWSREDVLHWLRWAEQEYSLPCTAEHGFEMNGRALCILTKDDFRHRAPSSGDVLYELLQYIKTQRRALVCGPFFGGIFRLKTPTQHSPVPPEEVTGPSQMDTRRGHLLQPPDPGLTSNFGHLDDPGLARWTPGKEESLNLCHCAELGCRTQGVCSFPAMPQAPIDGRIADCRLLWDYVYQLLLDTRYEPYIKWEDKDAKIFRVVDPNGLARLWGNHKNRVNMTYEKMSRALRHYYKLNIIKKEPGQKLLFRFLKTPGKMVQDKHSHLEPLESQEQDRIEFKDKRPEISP
Method in brief: as §1

ELF5 = molecular target: T11, ELF5 (Homo sapiens, UniProt Q9UKW6-2 1-255); settings: protein: recombinant; tags: N-terminal GST; dsDNA, one strand shown
T11 sequence: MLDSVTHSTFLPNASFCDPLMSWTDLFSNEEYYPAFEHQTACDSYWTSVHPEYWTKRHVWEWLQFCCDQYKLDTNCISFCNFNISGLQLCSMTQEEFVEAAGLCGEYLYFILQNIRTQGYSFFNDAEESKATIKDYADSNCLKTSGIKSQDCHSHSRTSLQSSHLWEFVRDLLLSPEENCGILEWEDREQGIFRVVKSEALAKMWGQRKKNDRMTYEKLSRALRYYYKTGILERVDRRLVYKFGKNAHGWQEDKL
Method in brief: as §1

ETV3 = molecular target: T12, ETV3 (Homo sapiens, UniProt P41162-2 1-143); settings: protein: recombinant; tags: N-terminal GST; dsDNA, one strand shown
T12 sequence: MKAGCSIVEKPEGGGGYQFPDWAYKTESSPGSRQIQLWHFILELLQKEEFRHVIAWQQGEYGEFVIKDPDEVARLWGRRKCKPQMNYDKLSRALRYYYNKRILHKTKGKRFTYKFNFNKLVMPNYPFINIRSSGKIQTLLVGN
Method in brief: as §1

ETV6 = ETV6 (Homo sapiens, UniProt P41212 1-452); settings: protein: recombinant; tags: N-terminal GST; dsDNA, one strand shown
Method in brief: as §1

Chain of ETV6 (P41212 whole entry): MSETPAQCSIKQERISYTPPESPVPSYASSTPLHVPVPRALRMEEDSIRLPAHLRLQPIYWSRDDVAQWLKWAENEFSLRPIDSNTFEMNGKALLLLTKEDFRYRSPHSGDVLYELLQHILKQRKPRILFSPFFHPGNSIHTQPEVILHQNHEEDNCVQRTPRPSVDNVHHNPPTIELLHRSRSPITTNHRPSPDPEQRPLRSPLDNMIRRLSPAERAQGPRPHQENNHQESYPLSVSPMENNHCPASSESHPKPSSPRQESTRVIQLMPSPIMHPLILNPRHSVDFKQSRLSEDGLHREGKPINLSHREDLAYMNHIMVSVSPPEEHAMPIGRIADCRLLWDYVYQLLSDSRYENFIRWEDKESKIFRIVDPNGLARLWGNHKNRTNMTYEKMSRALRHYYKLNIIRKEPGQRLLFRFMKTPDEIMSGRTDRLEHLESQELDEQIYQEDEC
Chain of HSF1 (Q00613 whole entry): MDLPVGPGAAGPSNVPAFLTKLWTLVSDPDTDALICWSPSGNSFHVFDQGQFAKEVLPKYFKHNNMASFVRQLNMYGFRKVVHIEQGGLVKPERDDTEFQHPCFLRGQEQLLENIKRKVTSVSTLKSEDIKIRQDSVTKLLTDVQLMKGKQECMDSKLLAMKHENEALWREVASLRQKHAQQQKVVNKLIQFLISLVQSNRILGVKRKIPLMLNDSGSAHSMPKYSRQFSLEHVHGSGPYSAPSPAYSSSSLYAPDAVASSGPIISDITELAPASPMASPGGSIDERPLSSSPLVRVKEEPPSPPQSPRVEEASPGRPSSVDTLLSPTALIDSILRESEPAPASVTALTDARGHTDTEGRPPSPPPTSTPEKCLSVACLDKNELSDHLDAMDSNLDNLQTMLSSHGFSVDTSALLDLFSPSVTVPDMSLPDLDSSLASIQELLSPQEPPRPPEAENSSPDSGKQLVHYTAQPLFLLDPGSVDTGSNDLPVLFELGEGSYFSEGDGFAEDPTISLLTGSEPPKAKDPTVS
Chain of CRX (O43186 whole entry): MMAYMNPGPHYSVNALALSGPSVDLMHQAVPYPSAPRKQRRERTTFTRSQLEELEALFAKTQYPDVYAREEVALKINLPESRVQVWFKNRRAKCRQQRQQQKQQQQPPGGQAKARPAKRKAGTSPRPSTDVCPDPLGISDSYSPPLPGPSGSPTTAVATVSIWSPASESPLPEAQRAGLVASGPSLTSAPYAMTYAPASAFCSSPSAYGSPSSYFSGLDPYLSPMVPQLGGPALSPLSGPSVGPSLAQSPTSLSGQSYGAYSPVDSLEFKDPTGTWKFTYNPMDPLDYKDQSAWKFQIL
Chain of ETV1 (P50549 whole entry): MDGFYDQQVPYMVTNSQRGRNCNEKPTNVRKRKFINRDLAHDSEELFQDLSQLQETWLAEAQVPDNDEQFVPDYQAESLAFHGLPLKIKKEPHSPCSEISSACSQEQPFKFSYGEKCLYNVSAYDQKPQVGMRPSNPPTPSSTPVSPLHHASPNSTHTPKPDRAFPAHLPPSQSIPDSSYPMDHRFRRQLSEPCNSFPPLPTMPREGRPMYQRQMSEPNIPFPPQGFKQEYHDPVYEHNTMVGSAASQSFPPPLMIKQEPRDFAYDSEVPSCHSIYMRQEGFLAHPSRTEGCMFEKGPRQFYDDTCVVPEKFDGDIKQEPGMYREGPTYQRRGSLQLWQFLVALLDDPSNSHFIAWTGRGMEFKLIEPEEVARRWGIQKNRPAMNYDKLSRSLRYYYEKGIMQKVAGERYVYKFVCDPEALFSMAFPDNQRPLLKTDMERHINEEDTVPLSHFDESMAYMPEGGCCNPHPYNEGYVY
Chain of ETV5 (P41161 whole entry): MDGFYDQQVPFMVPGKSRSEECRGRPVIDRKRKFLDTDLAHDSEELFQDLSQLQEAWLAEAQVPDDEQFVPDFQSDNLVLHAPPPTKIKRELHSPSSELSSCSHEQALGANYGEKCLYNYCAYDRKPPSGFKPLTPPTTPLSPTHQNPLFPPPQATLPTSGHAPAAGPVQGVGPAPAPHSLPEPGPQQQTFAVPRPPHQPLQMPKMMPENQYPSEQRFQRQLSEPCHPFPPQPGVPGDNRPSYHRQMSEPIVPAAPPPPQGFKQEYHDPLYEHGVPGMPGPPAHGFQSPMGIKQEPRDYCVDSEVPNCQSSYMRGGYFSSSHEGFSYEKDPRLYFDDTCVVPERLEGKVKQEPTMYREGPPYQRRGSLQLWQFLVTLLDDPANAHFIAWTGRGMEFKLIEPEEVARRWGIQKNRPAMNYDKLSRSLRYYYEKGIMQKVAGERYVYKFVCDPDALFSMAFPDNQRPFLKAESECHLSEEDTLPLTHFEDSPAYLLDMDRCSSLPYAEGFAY
Chain of ELF4 (Q99607 whole entry): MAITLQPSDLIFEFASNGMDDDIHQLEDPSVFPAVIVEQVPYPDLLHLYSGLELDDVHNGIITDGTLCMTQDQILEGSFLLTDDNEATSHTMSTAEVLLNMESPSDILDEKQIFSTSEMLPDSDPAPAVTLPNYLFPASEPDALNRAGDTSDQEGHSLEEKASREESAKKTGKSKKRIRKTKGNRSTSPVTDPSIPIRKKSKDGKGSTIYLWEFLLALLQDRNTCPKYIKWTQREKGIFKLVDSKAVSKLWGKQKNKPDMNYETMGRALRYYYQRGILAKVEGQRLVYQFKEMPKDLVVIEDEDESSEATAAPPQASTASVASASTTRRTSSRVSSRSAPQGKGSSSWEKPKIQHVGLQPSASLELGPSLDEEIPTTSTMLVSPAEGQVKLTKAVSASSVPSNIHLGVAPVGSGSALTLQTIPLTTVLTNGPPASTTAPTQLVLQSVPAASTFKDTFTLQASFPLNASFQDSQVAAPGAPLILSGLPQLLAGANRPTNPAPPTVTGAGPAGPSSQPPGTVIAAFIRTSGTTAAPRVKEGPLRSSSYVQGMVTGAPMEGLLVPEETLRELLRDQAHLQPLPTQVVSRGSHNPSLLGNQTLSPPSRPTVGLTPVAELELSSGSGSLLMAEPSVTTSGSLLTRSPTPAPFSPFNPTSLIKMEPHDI

CTCTCC was tested, and the binding signal (FEV) was 1.32 fold enrichment (6-mer frequency, TF over GST control), the binding signal (ETV5) was 1.24 fold enrichment (6-mer frequency, TF over GST control) and the binding signal (HSF1) was 1.32 fold enrichment (6-mer frequency, TF over GST control). The binding signal (SPIC) was 1.41 fold enrichment (6-mer frequency, TF over GST control), the binding signal (ELF4) was 1.5 fold enrichment (6-mer frequency, TF over GST control) and the binding signal (ELK4) was 1.37 fold enrichment (6-mer frequency, TF over GST control). For the same sequence, the binding signal (ETV2) was 1.32 fold enrichment (6-mer frequency, TF over GST control), the binding signal (ELF3) was 1.6 fold enrichment (6-mer frequency, TF over GST control) and the binding signal (CRX) was 1.15 fold enrichment (6-mer frequency, TF over GST control). The binding signal (ETV1) was 1.42 fold enrichment (6-mer frequency, TF over GST control), the binding signal (ERF) was 1.43 fold enrichment (6-mer frequency, TF over GST control) and the binding signal (ETV3L) was 1.44 fold enrichment (6-mer frequency, TF over GST control). The binding signal (ETS2) was 1.43 fold enrichment (6-mer frequency, TF over GST control), the binding signal (SPDEF) was 1.22 fold enrichment (6-mer frequency, TF over GST control) and the binding signal (ETV7) was 1.31 fold enrichment (6-mer frequency, TF over GST control). For the same sequence, the binding signal (ELF5) was 1.37 fold enrichment (6-mer frequency, TF over GST control), the binding signal (ETV3) was 1.45 fold enrichment (6-mer frequency, TF over GST control) and the binding signal (ETV6) was 1.37 fold enrichment (6-mer frequency, TF over GST control).
